# Test results reported in PubChem BioAssay (NCATS).
# Results filed as inconclusive are left out. A call without a number means that no potency is given here. A number with no mark means an inactive call. Active and inactive are the calls of the source. Calls follow the shape of the dose curve; as a rule, active = well fitted curve in the direction sought with a large enough effect; inconclusive = small, poorly fitted or top-dose-only effect, or another doubt; inactive = no such curve, though single readings can be large; an effect the other way counts as inactive or inconclusive.
# What was measured:
# Furin (Homo sapiens) = Furin (Homo sapiens) (UniProt P09958); assay: Furin counterscreen qHTS for Zika virus inhibitors (AID 1347149); also: nearly all actives have a fitted effect of over 70% in size; also: potency is read from the fitted curve at half-maximal effect
# Chain of Furin (Homo sapiens) (P09958 whole entry, looked up): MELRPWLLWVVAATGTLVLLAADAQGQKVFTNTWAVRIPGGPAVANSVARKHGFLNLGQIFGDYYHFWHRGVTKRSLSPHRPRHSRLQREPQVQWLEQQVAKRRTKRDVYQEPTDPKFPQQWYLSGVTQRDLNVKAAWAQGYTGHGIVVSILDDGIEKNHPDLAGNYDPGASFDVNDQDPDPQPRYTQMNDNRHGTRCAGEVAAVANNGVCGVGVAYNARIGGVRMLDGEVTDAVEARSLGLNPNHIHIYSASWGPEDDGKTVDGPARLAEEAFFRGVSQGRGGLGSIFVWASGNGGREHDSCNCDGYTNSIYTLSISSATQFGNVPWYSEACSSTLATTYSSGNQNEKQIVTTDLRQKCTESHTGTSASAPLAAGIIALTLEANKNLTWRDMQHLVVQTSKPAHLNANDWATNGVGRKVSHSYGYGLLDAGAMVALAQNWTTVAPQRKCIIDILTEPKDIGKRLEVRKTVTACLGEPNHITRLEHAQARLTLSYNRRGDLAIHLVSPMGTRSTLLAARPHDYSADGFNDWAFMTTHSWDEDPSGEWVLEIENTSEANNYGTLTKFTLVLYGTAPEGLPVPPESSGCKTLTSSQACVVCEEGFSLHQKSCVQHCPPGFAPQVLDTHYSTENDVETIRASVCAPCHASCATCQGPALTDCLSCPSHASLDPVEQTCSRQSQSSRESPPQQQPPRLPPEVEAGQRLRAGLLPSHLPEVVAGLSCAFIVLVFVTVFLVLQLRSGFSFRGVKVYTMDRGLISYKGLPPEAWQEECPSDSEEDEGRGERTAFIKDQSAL
# Method in brief: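 Counterscreen measures cleavage of 2 microM BOC-RVRR-AMC, below its ~15 microM Km, by 5 nM full-length human furin at pH 7.0 after a 15-min compound preincubation. Inhibition derives from the 15-min fluorescence increase at 37C.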
# [1] = test system: Zika virus NS2B-NS3 protease (linked construct); assay: Confirmatory screen NINDS AMC qHTS for Zika virus inhibitors (AID 1347152);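 also: AMC fluorescence gain from cleaved Bz-Nle-KRR-AMC substrate over 15 min; top concentration of the series differs between compounds; nearly all actives have a fitted effect of over 70% in size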
# Method in brief: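 Concentration-response confirmation used the NINDS linked protease (NS2B hydrophilic domain joined to NS3 protease domain), 1 nM, with a 15-min compound preincubation. Substrate, Nle-KRR-AMC at 10 microM, was read by UV fluorescence before and after 15 min.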
# [2] = test system: Zika virus NS2B-NS3 protease (unlinked complex); assay: Confirmatory screen GU AMC qHTS for Zika virus inhibitors (AID 1347153); also: nearly all actives have a fitted effect of over 70% in size
# Method in brief: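 Unlinked NS2B-NS3 complex (25 nM) in 10 mM Tris-HCl pH 8.0, 0.01% Tween 20 preincubated 15 min with compound, then 10 microM Bz-Nle-KRR-AMC (Km 18.3 µM). Fluorescence change over 15 min, normalized, Hill-fitted.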
# [3] = Confirmatory screen NINDS Rhodamine qHTS for Zika virus inhibitors (AID 1347161); also: nearly all actives have a fitted effect of over 60% in size; also: potency is read from the fitted curve at half-maximal effect
# Method in brief: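 Enzyme (25 nM, linked NS2B-NS3) was preincubated 15 min with compound in 10 mM Tris-HCl pH 8.0, 0.01% Tween 20. Rhodamine110 substrate (1.5 microM) was then added and fluorescence read at start and after 15 min.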
# [4] = Vero cells viability qHTS for Zika virus inhibitors (AID 1347167)
# Method in brief: (§1)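 Luminescent ATP readout (CellTiter Glo) after 30 min at 37 degrees C gives viability; cells in DMEM + 4% FBS were treated 24 to 48 hours with compound, following overnight attachment.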
# [5] = HepG2 cells viability qHTS for Zika virus inhibitors (AID 1347168)
# Method in brief: as §1
# [6] = test system: Zika virus NS2B-NS3 protease (unlinked complex); assay: Primary screen GU Rhodamine qHTS for Zika virus inhibitors: Unlinked NS2B-NS3 protease assay (AID 1347159); also: nearly all actives have a fitted effect of over 60% in size
# Method in brief: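 In dose–response format, inhibition of unlinked protease (25 nM) was measured with 1.5 microM bis-peptide Rhodamine110 substrate. Aprotinin served as the intraplate control.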
# [7] = test system: Zika virus NS2B-NS3 protease (linked construct); assay: Primary screen NINDS Rhodamine qHTS for Zika virus inhibitors (AID 1347160); conditions: outcome: dose series up to 57.1 µM; also: nearly all actives have a fitted effect of over 55% in size
# Method in brief: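 Each compound, titrated, sat 15 min with 25 nM linked protease before 1.5 microM Rhodamine110 substrate went in. Fluorescence gain over the next 15 min, in pH 8.0 Tris with Tween 20, gave Hill-fitted curves.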
# [8] = test system: Zika virus NS2B-NS3 protease (linked construct); assay: 384 well plate NINDS Rhodamine confirmatory qHTS for Zika virus inhibitors (AID 1347164); conditions: rhodamine-110 peptide substrate fluorescence; also: potency is read from the fitted curve at half-maximal effect; nearly all actives have a fitted effect of over 65% in size
# Method in brief: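 Cleavage of Ac-LKRR-Rhodamine 110 (10 microM final) by linked protease (final 5, 30 or 60 nM) was followed as fluorescence at 485/538 nm after 25 min, room temperature, dark. Compounds preincubated ~15 min.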
# [9] = test system: Zika virus NS2B-NS3 protease (unlinked); assay: Optimization of GU AMC qHTS for Zika virus inhibitors: Unlinked NS2B-NS3 protease assay (AID 1347151); also: series mostly up to about 52 µM; nearly all actives have a fitted effect of over 80% in size
# Method in brief: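 In this qHTS, compounds acted on 25 nM unlinked Zika NS2B–NS3 in pH 8.0 Tris/Tween buffer. Cleavage of an AMC peptide ran 15 min at room temperature, to about 20% conversion.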
# [10] = test system: Zika virus NS2B-NS3 protease; assay: Primary screen GU AMC qHTS for Zika virus inhibitors (AID 1347154); also: nearly all actives have a fitted effect of over 70% in size
# Method in brief: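 Fluorogenic AMC-substrate cleavage by noncovalent NS2B-NS3 protease complex (25 nM, pH 8.0 Tris buffer with Tween 20) followed for 15 minutes at room temperature (~20% conversion). Percent inhibition from ex340/em450 signal change, fitted by 4-parameter Hill equation.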
# [11] = molecular target: N-terminal Xaa-Pro-Lys N-methyltransferase 1 (Homo sapiens) (UniProt Q9BV86); assay: qHTS Assay for Inhibitors of N-terminal methyltransferase 1 (NTMT1): LOPAC validation of the NTMT1 SAHH-coupled ThioGlo3 Assay (AID 1347143); also: potency is read from the fitted curve at half-maximal effect
# Chain of N-terminal Xaa-Pro-Lys N-methyltransferase 1 (Homo sapiens) (Q9BV86 whole entry, looked up): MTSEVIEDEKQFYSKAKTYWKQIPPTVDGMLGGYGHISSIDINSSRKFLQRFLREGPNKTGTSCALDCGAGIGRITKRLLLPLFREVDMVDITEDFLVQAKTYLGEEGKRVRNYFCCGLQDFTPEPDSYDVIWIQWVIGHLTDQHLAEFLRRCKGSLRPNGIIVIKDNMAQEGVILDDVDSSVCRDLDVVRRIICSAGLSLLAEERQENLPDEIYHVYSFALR
# Method in brief: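 NTMT1 125nM + cpds (various conc.), 1 min RT; add SAM 100uM/SAHH 10uM/ThioGlo3 15uM (addition mix). SAHH-coupled thiol detection, Ex340/Em450, t0 and 30 min RT; signal normalized to background. LOPAC 1280-cpd pilot.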
# [12] = molecular target: Lysine-specific demethylase 5B (Homo sapiens) (UniProt Q9UGL1); assay: Optimization screen for KDM5B Histone Demethylases FDH coupled qHTS against the LOPAC library (AID 1347166)
# Chain of Lysine-specific demethylase 5B (Homo sapiens) (Q9UGL1 whole entry, looked up): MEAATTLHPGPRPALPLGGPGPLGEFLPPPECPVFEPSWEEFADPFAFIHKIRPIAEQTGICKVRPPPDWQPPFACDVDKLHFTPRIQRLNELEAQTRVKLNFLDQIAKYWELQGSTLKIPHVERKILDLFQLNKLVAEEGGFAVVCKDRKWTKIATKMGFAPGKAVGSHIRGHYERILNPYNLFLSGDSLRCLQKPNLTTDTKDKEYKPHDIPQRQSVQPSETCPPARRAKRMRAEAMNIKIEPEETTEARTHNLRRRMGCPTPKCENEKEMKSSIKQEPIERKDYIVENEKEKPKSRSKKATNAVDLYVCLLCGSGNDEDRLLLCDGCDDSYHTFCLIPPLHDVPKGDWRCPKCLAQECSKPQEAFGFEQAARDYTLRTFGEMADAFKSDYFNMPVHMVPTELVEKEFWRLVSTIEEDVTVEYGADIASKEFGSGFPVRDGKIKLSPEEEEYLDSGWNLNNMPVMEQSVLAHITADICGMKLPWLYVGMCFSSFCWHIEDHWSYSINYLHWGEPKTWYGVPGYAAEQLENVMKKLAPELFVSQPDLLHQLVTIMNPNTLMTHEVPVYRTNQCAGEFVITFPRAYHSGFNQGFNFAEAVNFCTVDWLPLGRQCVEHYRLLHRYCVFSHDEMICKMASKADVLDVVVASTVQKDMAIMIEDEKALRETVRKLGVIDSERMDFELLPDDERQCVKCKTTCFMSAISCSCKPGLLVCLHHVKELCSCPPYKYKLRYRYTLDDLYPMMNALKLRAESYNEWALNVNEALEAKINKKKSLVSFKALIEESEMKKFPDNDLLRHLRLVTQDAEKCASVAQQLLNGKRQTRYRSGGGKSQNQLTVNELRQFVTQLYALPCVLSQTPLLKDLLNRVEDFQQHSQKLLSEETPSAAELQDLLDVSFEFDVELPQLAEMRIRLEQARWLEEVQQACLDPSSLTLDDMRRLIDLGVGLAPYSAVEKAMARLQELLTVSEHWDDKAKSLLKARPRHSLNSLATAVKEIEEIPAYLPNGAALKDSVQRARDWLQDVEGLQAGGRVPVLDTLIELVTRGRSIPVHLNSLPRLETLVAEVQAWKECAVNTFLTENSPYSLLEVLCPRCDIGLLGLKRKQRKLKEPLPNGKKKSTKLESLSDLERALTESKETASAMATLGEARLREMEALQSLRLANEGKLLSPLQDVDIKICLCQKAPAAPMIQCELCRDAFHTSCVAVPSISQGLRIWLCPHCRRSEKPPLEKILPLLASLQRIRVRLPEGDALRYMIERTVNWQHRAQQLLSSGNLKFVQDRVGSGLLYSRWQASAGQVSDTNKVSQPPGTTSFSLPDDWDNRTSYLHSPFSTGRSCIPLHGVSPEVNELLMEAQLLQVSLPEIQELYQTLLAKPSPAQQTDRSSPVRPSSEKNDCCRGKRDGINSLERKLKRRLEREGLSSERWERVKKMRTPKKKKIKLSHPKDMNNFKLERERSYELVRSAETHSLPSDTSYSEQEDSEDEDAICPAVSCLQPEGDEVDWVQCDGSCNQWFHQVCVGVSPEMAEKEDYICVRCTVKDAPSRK
# Method in brief: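 KDM5BDeltaAP (200nM final) in 50mM HEPES pH 7.5, 0.01% Tween-20 was preincubated with compound for 10 min at room temperature. A substrate mix of 12.5uM H3K4Me3, 25uM a-ketoglutarate, ascorbate, Fe2+, NAD+ and formaldehyde dehydrogenase was then added. NADH fluorescence (340/450 nm) was read initially and after 30 min.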
# [13] = Tertiary RLuc qRT-PCR qHTS assay for Zika virus inhibitors (AID 1347169); also: top concentration of the series differs between compounds; nearly all actives have a fitted effect of over 55% in size
# Method in brief: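 Inhibition of ZIKV-RLuc replication in Vero cells, read as Renilla luminescence 1-1.5 hrs after live-cell substrate addition, following 48-72 hrs infection at MOI 1-2 in presence of compound.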
structure (smiles),measurement,setting,value
CCOC(=O)c1cnc2c(cnn2CC)c1NN=C(C)C,Potency,Furin (Homo sapiens),inactive
same,outcome,[1],inactive
same,outcome,[2],inactive
same,Potency,[3],inactive
same,outcome,[4],inactive
same,outcome,[5],inactive
COC(=O)[C@H]1[C@H]2C[C@@H]3c4[nH]c5cc(OC)ccc5c4CCN3C[C@H]2C[C@@H](OC(=O)c2cc(OC)c(OC)c(OC)c2)[C@@H]1OC,Potency,Furin (Homo sapiens),27.1 µM (active)
same,outcome,[1],inactive
same,outcome,[2],inactive
same,outcome,[6],inactive
same,outcome,[7],inactive
same,Potency,[3],inactive
same,outcome,[4],inactive
same,outcome,[5],inactive
CCCN1C[C@H](CSC)C[C@@H]2c3cccc4[nH]cc(c34)C[C@H]21,outcome,[7],inactive
CN(C)[C@@H]1C(=O)C(C(N)=O)=C(O)[C@@]2(O)C(=O)C3=C(O)c4c(O)ccc(Cl)c4[C@@H](O)[C@H]3C[C@@H]12,Potency,[3],12.4 µM (active)
same,Potency,[8],25.1 µM (active)
COC(=O)[C@@H](N)Cc1ccc(O)c(O)c1,Potency,[9],inactive
CCO/C([O-])=N/c1c[n+](N2CCOCC2)no1,Potency,[9],inactive
same,outcome,[10],inactive
CN1CCN(C2=Nc3ccccc3Oc3ccc(Cl)cc32)CC1,Potency,[11],inactive
same,Potency,[9],inactive
same,outcome,[10],inactive
same,Potency,[12],inactive
CCN1CCc2nc(N)oc2CC1,Potency,[11],56.2 µM (active)
same,outcome,[1],inactive
same,outcome,[2],inactive
same,outcome,[10],inactive
same,Potency,[3],inactive
same,outcome,[4],inactive
same,outcome,[5],inactive
same,outcome,[13],inactive
NC/C=C/C(=O)O,Potency,[11],inactive
same,Potency,[9],inactive
same,outcome,[10],inactive
same,Potency,[12],inactive
COCCOC(=O)C1=C(C)NC(C)=C(C(=O)OC(C)C)C1c1cccc([N+](=O)[O-])c1 (configuration not stated),Potency,[11],inactive
same,outcome,[10],inactive
same,Potency,[12],inactive
NS(=O)(=O)c1cc2c(cc1Cl)NC(C1CC3C=CC1C3)NS2(=O)=O (configuration not stated),Potency,[11],inactive
same,Potency,[9],inactive
same,outcome,[10],inactive
same,Potency,[12],inactive
COc1ccc([C@@H]2Sc3ccccc3N(CCN(C)C)C(=O)[C@@H]2OC(C)=O)cc1,Potency,[11],inactive
same,Potency,[9],inactive
same,outcome,[10],inactive
same,Potency,[12],inactive
CC(C)(C)NCC(O)c1cc(O)cc(O)c1 (configuration not stated),Potency,[11],inactive
same,Potency,[9],inactive
same,outcome,[10],inactive
same,Potency,[12],inactive
CC(=O)Nc1nnc(S(N)(=O)=O)s1,Potency,[11],inactive
same,Potency,[9],inactive
same,outcome,[10],inactive
same,Potency,[12],inactive
O=C(O)CCCCCCCC(=O)O,Potency,[11],inactive
same,Potency,[9],inactive
same,outcome,[10],inactive
same,Potency,[12],inactive
CC(=O)OC(C)C[N+](C)(C)C (configuration not stated),Potency,[11],inactive
same,Potency,[9],inactive
same,outcome,[10],inactive
same,Potency,[12],inactive
C[C@@H](O)[C@H]1C(=O)N2C(C(=O)O)=C(SCCN=CN)C[C@H]12,Potency,[11],inactive
same,Potency,[9],inactive
same,outcome,[10],inactive
same,Potency,[12],inactive
COc1ccc(CN(CCN(C)C)c2ccccn2)cc1,Potency,[9],inactive
same,outcome,[10],inactive
C[N+](C)(C)CCOC(=O)CCC(=O)OCC[N+](C)(C)C,Potency,[9],inactive
same,outcome,[10],inactive
CCOC(=O)C1=C(C)NC(C)=C(C(=O)OC)C1c1cccc([N+](=O)[O-])c1 (configuration not stated),Potency,[11],inactive
same,Potency,[9],inactive
same,outcome,[10],inactive
same,Potency,[12],inactive
Cc1nc2sccn2c(=O)c1CCN1CCC(=C(c2ccc(F)cc2)c2ccc(F)cc2)CC1,Potency,[11],inactive
same,outcome,[1],inactive
same,outcome,[2],inactive
same,outcome,[10],inactive
same,Potency,[3],inactive
same,outcome,[4],inactive
same,outcome,[5],inactive
NC1=NCC2c3ccccc3Cc3ccccc3N12 (configuration not stated),Potency,[11],inactive
same,Potency,[9],inactive
same,outcome,[10],inactive
same,Potency,[12],inactive
C[C@]12CCC(=O)C=C1CC[C@@H]1[C@@H]2C(=O)C[C@@]2(C)[C@H]1CC[C@]2(O)C(=O)CO,Potency,[11],inactive
same,Potency,[9],inactive
same,outcome,[10],inactive
same,Potency,[12],inactive
CN(C)C(=O)Oc1ccc[n+](C)c1,Potency,[11],inactive
same,Potency,[9],inactive
same,outcome,[10],inactive
same,Potency,[12],inactive
CCN(CC)CC(=O)Nc1c(C)cccc1C,Potency,[11],inactive
same,Potency,[9],inactive
same,outcome,[10],inactive
same,Potency,[12],inactive
CN(C)CCOC(=O)COc1ccc(Cl)cc1,Potency,[11],56.2 µM (active)
same,Potency,[9],inactive
same,outcome,[10],inactive
same,Potency,[12],inactive
O=C1NCN(c2ccccc2)C12CCN(CCCC(c1ccc(F)cc1)c1ccc(F)cc1)CC2,Potency,[11],inactive
same,Potency,[9],inactive
same,Potency,[12],inactive
CNC1(C)C2CCC(C2)C1(C)C (configuration not stated),Potency,[11],inactive
same,Potency,[9],inactive
same,outcome,[10],inactive
same,Potency,[12],inactive
c1cc(CN2CCCCC2)cc(OCCCNc2nc3ccccc3s2)c1,Potency,[11],22.4 µM (active)
same,Potency,[9],inactive
same,outcome,[10],inactive
same,Potency,[12],inactive
FC(F)(F)c1ccccc1-n1ccnc1,Potency,[11],inactive
same,Potency,[9],inactive
same,outcome,[10],inactive
same,Potency,[12],inactive
